Records with an inconclusive call do not appear. A call without a number means that no potency is given here. Unmarked numbers belong to inactive results. The source made the active and inactive calls. The call rests on the fitted dose curve; in most records, active means well fitted curve in the direction sought with a large enough effect; inconclusive means small, poorly fitted or top-dose-only effect, or another doubt; inactive means no such curve, though single readings can be large; an effect the other way counts as inactive or inconclusive.
Key:
[1] = molecular target: Rap guanine nucleotide exchange factor 3 (Homo sapiens) (UniProt O95398); assay: Confirmatory qHTS for agonist of cAMP-regulated guanine nucleotide exchange factor 3 (EPAC1) (AID 1645881);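 further: EPAC1 catalysed release of BODIPY-GDP from Rap1B seen as fluorescence loss; nearly all actives have a fitted effect of over 75% in size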
Chain of Rap guanine nucleotide exchange factor 3 (Homo sapiens) (O95398 whole entry, looked up): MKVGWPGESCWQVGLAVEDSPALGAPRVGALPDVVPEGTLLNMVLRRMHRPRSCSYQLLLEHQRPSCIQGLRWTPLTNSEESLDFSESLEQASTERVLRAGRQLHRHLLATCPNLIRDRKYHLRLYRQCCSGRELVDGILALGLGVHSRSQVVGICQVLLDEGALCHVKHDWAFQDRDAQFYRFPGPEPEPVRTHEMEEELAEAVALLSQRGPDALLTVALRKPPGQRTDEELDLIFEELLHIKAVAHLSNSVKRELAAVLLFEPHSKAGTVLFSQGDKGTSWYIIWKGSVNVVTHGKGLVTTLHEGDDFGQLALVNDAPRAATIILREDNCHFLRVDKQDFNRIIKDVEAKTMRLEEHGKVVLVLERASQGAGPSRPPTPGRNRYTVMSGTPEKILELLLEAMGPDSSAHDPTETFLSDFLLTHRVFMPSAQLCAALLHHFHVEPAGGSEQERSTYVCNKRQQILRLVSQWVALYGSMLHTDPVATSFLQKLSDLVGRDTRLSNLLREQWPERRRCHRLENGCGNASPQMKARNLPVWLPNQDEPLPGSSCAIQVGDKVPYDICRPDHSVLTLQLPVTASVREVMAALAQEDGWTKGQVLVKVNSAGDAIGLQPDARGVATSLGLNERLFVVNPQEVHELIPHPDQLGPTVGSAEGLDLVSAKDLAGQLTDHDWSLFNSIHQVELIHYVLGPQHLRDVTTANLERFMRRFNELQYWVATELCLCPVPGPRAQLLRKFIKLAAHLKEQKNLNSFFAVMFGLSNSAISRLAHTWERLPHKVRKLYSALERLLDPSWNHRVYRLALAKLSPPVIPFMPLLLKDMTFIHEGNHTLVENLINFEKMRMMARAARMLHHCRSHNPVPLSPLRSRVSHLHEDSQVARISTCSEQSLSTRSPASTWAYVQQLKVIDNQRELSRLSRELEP

[2] = molecular target: Rap guanine nucleotide exchange factor 3 (Homo sapiens) (UniProt O95398); assay: Counterscreen qHTS for antagonist of cAMP-regulated guanine nucleotide exchange factor 3 (EPAC1) (AID 1645888);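 further: fluorescence loss as bound BODIPY-GDP is released from Rap1B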
In short: (§1)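 Measured: fluorescence of BODIPY-GDP bound to Rap1B, which falls as exchange proceeds. Conditions include 50 uM competing GDP, 5 and 30 min reads, and a later cAMP challenge for antagonist detection.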

[3] = molecular target: Rap guanine nucleotide exchange factor 3 (Homo sapiens) (UniProt O95398); assay: Counterscreen qHTS for agonist of cAMP-regulated guanine nucleotide exchange factor 3 (EPAC1) (AID 1645889); further: nearly all actives have a fitted effect of over 40% in size
In short: as §1

[4] = molecular target: Rap guanine nucleotide exchange factor 4 (Homo sapiens) (UniProt Q8WZA2); assay: Confirmatory qHTS for agonist of cAMP-regulated guanine nucleotide exchange factor 4 (EPAC2) (AID 1645884);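 further: nucleotide exchange releases bodipy-GDP from Rap1 and this lowers its fluorescence; nearly all actives have a fitted effect of over 65% in size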; further: potency means the concentration at half of the fitted maximal effect
Chain of Rap guanine nucleotide exchange factor 4 (Homo sapiens) (Q8WZA2 whole entry, looked up): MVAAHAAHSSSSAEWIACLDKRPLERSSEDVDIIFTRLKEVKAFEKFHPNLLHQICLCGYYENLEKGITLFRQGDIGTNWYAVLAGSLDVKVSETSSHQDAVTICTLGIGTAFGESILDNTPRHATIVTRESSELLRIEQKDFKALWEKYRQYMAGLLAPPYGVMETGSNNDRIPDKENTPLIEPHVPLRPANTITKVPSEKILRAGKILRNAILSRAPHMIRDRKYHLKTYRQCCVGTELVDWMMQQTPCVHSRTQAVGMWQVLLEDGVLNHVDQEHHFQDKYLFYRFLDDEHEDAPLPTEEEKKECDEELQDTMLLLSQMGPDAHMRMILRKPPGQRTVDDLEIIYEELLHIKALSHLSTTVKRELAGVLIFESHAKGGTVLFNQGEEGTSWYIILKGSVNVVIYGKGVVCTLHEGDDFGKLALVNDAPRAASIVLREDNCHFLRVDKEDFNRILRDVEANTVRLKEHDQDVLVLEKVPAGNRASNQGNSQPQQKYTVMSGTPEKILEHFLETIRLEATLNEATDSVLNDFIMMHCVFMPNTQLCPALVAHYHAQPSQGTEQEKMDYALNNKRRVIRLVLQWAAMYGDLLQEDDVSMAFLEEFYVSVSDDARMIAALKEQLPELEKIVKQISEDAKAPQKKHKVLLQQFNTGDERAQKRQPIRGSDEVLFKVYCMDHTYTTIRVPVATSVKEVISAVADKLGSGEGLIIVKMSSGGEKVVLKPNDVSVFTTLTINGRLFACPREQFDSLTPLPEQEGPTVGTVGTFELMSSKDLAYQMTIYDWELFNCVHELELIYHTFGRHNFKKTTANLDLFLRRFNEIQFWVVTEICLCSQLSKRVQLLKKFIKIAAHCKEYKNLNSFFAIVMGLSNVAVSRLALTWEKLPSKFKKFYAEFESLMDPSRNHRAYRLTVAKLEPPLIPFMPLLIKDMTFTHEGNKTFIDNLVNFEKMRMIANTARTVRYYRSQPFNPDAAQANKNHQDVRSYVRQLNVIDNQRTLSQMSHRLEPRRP

[5] = molecular target: Rap guanine nucleotide exchange factor 4 (Homo sapiens) (UniProt Q8WZA2); assay: Confirmatory qHTS for antagonist of cAMP-regulated guanine nucleotide exchange factor 4 (EPAC2) (AID 1645885); further: nearly all actives have a fitted effect of over 25% in size

`COC(=O)c1ccc2nc(-c3cccc(Cl)c3)c(Cc3ccccc3)n2c1` was tested, and the Potency [1] was “inactive”, the activity change, negative = inhibition [2] was -21.2% [at 30.8 µM] and the activation [3] was 15.5% [at 30.8 µM].

`COc1ccccc1C1CC(=O)Oc2cc(C)c(Br)c(C)c21` (centres undefined) was tested, and the Potency [1] was “inactive” and the Potency [2] was “inactive”.

In the case of `CCC(C(=O)c1ccc2ncccc2c1)c1ccccc1` (centres undefined), the Potency [1] was “inactive”, the Potency [2] was “inactive” and the Potency [3] was “inactive”.

In the case of `CC(=O)Nc1ccc(S(=O)(=O)N2CCN(c3cc(C)ccc3C)CC2)cc1`, the Potency [1] was “inactive” and the Potency [2] was “inactive”.

In the case of `COc1ccc(CN2C(=O)c3cccnc3C2O)cc1` (centres undefined), the Potency [1] was “inactive”, the Potency [2] was “inactive” and the Potency [3] was “inactive”.

`COc1ccc(C=C(C(C)=O)C(=O)c2ccccc2)cc1` was tested, and the Potency [1] was “inactive” and the Potency [2] was “inactive”.

For `C/C(=N\N(Cc1ccccc1)c1ccccc1)c1cccnc1`, the Potency [1] was “inactive” and the Potency [2] was “inactive”.

In the case of `COc1cccc(-c2coc3c(C)c4oc(=O)c(CCC(=O)O)c(C)c4cc23)c1`, the Potency [1] was “inactive”, the Potency [2] was “inactive” and the Potency [3] was “inactive”.

`COC(=O)c1ccccc1C(=O)c1c(C)cc(C)cc1C` was tested, and the Potency [1] was “inactive”, the activity change, negative = inhibition [2] was 4.03% [at 30.8 µM] and the activation [3] was 0.931% [at 30.8 µM].

`COC(=O)c1ccc2nc(C3CCCCC3)c(Cc3ccccc3C(F)(F)F)n2c1` was tested, and the Potency [1] was “inactive”, the Potency [2] was “inactive” and the Potency [3] was “inactive”.

In the case of `COc1ccc(C2CC(=O)Oc3cc(OC)c(OC)c(OC)c32)cc1` (centres undefined), the Potency [1] was “inactive”, the activity change, negative = inhibition [2] was -24.9% [at 30.8 µM] and the activation [3] was 20% [at 30.8 µM].

With `COc1ccc(CN(C(=O)c2ccco2)c2ccc(C)c(C)c2)cc1` the Potency [1] was “inactive”, the activity change, negative = inhibition [2] was -23% [at 30.8 µM] and the activation [3] was 12.3% [at 30.8 µM].

`N#Cc1c(N)c(C#N)c(-c2ccc(O)cc2)c2c1CCCC2` was tested, and the Potency [1] was “inactive” and the Potency [2] was “inactive”.

With `CCC(=O)N1N=C(c2cccs2)CC1c1ccc(C)cc1` (centres undefined) the Potency [1] was “inactive”, the Potency [2] was “inactive” and the Potency [3] was “inactive”.

With `Cc1cccc2c1NC(=O)C2(O)N1CCCC(C)C1` (centres undefined) the Potency [1] was “inactive”, the Potency [2] was “inactive” and the Potency [3] was “inactive”.

For `Cc1nc([N+](=O)[O-])c(Br)n1Cc1ccc(Cl)c(Cl)c1`, the Potency [1] was “inactive” and the Potency [2] was “inactive”.

In the case of `Cc1nn(-c2c(Cl)cc(Cl)cc2Cl)c(=O)c2ccccc12`, the Potency [1] was “inactive” and the Potency [2] was “inactive”.

For `COC(=O)c1ccc2nc(-c3ccc(C)cc3)c(Cc3ccsc3)n2c1`, the Potency [1] was “inactive”, the activity change, negative = inhibition [2] was 1.91% [at 30.8 µM] and the activation [3] was 9.45% [at 30.8 µM].

In the case of `CSc1nc(N)c(C(=O)N(c2ccccc2)c2ccccc2)s1`, the Potency [1] was “inactive”, the activity change, negative = inhibition [2] was -10.5% [at 30.8 µM] and the activation [3] was 22.8% [at 30.8 µM].

For `CCc1nnc(NS(=O)(=O)c2ccc(NC(=O)C(c3ccccc3)c3ccccc3)cc2)s1`, the Potency [1] was “inactive” and the Potency [2] was “inactive”.

`Cc1cccc(Oc2ccccc2NC(=O)C2=COCCO2)c1` was tested, and the Potency [1] was “inactive” and the Potency [2] was “inactive”.

`COc1ccc(C2Nc3ccccc3-c3cc(C)nn32)c(OC)c1` (centres undefined) was tested, and the Potency [4] was “inactive”, the Potency [5] was “inactive” and the Potency [2] was “inactive”.

`Cc1cc(=O)n(Cc2ccccc2)c2c1c(C)nn2C` was tested, and the Potency [4] was “inactive”, the Potency [5] was “inactive” and the Potency [2] was “inactive”.

In the case of `CCOc1ccc(N(Cc2ccc(OC)cc2)C(=O)c2ccco2)cc1`, the Potency [1] was “inactive” and the Potency [3] was “inactive”.

In the case of `O=C(O)c1ccc(N/N=C/c2ccc(-c3ccc(Cl)cc3Cl)o2)cc1`, the Potency [4] was “inactive”, the Potency [5] was “inactive” and the Potency [2] was “inactive”.

For `O=C1N(Cc2ccccc2Cl)c2ccccc2C1(O)c1c[nH]c2ccccc12` (centres undefined), the Potency [4] was “inactive”, the Potency [5] was “inactive” and the Potency [2] was “inactive”.

With `O=C1Nc2ccccc2N=C(c2ccccc2)c2ccccc21` the Potency [1] was “inactive” and the activation [3] was 39.2% [at 30.8 µM].

For `COC(=O)c1ccc2nc(-c3ccc(C)cc3)c(Cc3cccc(F)c3)n2c1`, the Potency [1] was “inactive” and the Potency [3] was “inactive”.

In the case of `CCc1nc2c(OCc3ccc(C(F)(F)F)cc3)cccn2c1N(C)C(=O)C1CC1`, the Potency [1] was “inactive” and the Potency [3] was “inactive”.

For `Nc1nc(N)c2c(ccc3c2ccn3Cc2cccc([N+](=O)[O-])c2)n1`, the Potency [4] was 100 µM (active).

`O=C(Nc1cc(S(=O)(=O)N2CCCCC2)ccc1O)c1ccccc1NS(=O)(=O)c1ccc(F)c(F)c1` was tested, and the Potency [4] was 0.282 µM (active), the Potency [5] was “inactive” and the activity change, negative = inhibition [2] was -23% [at 30.8 µM].

`Cc1ccc(N2C(=O)c3ccccc3C2Nc2ccccc2F)nc1` (centres undefined) was tested, and the activation [4] was 11.4% [at 17.1 µM, percent relative to cAMP agonist control], the Potency [5] was “inactive” and the activity change, negative = inhibition [2] was 13.9% [at 30.8 µM].

In the case of `Cc1ccc(N(Cc2ccc([N+](=O)[O-])cc2)C(=O)c2ccco2)cc1C`, the Potency [1] was “inactive”, the Potency [2] was “inactive” and the Potency [3] was “inactive”.

— PubChem BioAssay (NCATS)
